# Measurements from PubChem BioAssay AID504840 (Johns Hopkins Ion Channel Center, 2011).
# Out of some 1,500 compounds screened, about 890 (59%) were called active.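 Rule for the calls: active = inhibition of the choline-evoked signal at any tested dose together with a fitted dose-response curve; inactive = no inhibition at any dose or no curve.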 The set was probably picked from earlier hits. Only a sample is shown. Entries with a potency or affinity are not part of this list.
# Biological target: High affinity choline transporter 1 (Homo sapiens) (UniProt Q9GZV3)
# Assay: human choline transporter blockers, potency – cell-based, 5-point CRC, membrane potential dye, dose response (AID 504840);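 note: 0% = buffer-only response and 100% = EC90 choline response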
# Settings: HEK293-CHT, choline-induced depolarization, CHT with LV-to-AA double alanine mutation; series mostly up to 37 µM; inhibition: at the top concentration
# Chain of High affinity choline transporter 1 (Homo sapiens) (Q9GZV3 whole entry, looked up): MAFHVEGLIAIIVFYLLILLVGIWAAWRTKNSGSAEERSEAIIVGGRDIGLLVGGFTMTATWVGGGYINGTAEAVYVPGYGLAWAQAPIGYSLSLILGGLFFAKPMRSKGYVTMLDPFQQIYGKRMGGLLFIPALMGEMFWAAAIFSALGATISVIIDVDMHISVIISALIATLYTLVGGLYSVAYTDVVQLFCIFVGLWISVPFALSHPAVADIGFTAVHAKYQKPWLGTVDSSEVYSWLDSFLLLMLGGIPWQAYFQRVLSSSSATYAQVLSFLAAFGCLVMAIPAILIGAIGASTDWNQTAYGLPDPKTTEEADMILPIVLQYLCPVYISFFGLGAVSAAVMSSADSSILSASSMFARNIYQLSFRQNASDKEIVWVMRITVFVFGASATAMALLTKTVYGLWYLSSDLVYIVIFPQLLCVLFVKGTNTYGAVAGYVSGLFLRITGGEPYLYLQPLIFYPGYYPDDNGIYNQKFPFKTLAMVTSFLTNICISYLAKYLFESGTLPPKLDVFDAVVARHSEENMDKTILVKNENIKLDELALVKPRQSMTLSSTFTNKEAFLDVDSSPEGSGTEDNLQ
row,SMILES,inhibition
1,COc1ccc(C(=O)NCc2ccon2)cc1OC1CCN(C(C)C)CC1,57.9% (inactive)
2,COc1cc(CNCCc2ccccc2)cc(Br)c1OCC(=O)Nc1ccccc1C,37.7% (inactive)
3,Cn1c(SCc2nc3ccccc3s2)nnc1-c1cccs1,18.9% (inactive)
4,CC(=O)Nc1ccc(S(=O)(=O)Nc2nc3ccccc3nc2Nc2ccc(N)cc2)cc1,27.9% (inactive)
5,COc1ccc(-c2nnc(CSc3nc4ccccc4c(=O)n3CC3CCCO3)o2)cc1OC (centres undefined),57.4% (inactive)
6,CC(C)(C)NS(=O)(=O)c1ccc(N2C(=O)c3ccccc3C2=O)cc1,29.7% (inactive)
7,Cc1noc(C)c1C(=O)Nc1sc(C)c(-c2ccccc2)c1C#N,36.6% (inactive)
8,O=C(OCc1nc2ccsc2c(=O)[nH]1)c1cc(Br)c(Br)s1,33.4% (inactive)
9,Cc1[nH]n(-c2ccccc2)c(=O)c1C(c1cccc([N+](=O)[O-])c1O)c1c(C)[nH]n(-c2ccccc2)c1=O,62.9% (inactive)
10,O=c1c(-c2ccccc2)c[nH]n1-c1cccc([N+](=O)[O-])c1,51.3% (inactive)
11,Cc1cccnc1NC(=O)c1cccc(S(=O)(=O)N2CCN(c3ccc(F)cc3)CC2)c1,28.9% (inactive)
12,O=C(C1CCN(S(=O)(=O)c2ccc(Br)s2)CC1)N1CCN(c2ccccc2)CC1,7.31% (inactive)
13,COc1cc(-c2nnc(SC/C=C/c3ccccc3)n2N)cc(OC)c1OC,32.7% (inactive)
14,CCOC(=O)c1sc(=S)n(CC)c1NC(=O)C1CC1,23.2% (inactive)
15,O=c1cc(CNc2ccc(Br)cc2)nc2sccn12,33.4% (inactive)
16,CCCN1Cc2cccc(C(=O)NCc3ccccc3OC)c2C1=O,30.2% (inactive)
17,Cc1cc(O)ccc1C1(c2ccc(O)cc2C)OC(=O)c2ccccc21,28.5% (inactive)
18,CCCCCCCCC[n+]1cccc2c3ccccc3ccc21,42.3% (inactive)
19,Cc1c(C)n(CCc2ccccc2)c2ncnc(NN)c12,28.7% (inactive)
20,Cn1ncc2c(N3CCC(Cc4ccccc4)CC3)ncnc21,33.5% (inactive)
21,O=C(NC1CC1)C1=C[C@H](c2ccc(Br)cc2)C[C@H](OCc2ccc(CO)cc2)O1,52.6% (inactive)
22,Cn1nc(C(F)(F)F)c(-c2ccccc2)c1NC(=O)c1ccco1,58.8% (inactive)
23,O=C(Nc1ccc(Cl)cn1)C1CCCN(c2ncnc3c2nc2n3CCCCC2)C1 (centres undefined),53.9% (inactive)

row,SMILES,inhibition
1,O=C(Nc1ccccc1Cl)C1CCCN(c2ncnc3c2nc2n3CCCCC2)C1 (centres undefined),79.8% (inactive)
2,O=C(N/N=C/c1cccc(Oc2ccccc2)c1)c1cccc(O)c1,25.8% (inactive)
3,O=c1cc(CSc2nc3cc(Cl)ccc3o2)nc2sccn12,48.6% (inactive)
4,O=c1cc(CN2CCN(c3ccccc3O)CC2)nc2sccn12,51.6% (inactive)
5,O=C(Cn1nc(C(F)(F)F)c2c1CCCC2)NC1CCCC1,15.2% (inactive)
6,O=C(Cn1nc(C(F)(F)F)cc1C1CC1)NCc1ccccc1F,3.99% (inactive)
7,Clc1cccc(CNCCNCc2cccc(Cl)c2)c1,27.9% (inactive)
8,O=C(CSc1nnc(Cc2ccsc2)o1)c1ccccc1,45.5% (inactive)
9,CC(C)(C)OC(=O)NCCc1nnc(SCc2ccc(Cl)cc2)o1,24.7% (inactive)
10,CCOC(=O)c1[nH]c(C=O)c(C(=O)OCC)c1C,38% (inactive)
11,O=C(CSc1nccn1-c1ccc(F)cc1)NCc1ccc(F)cc1,30.9% (inactive)
12,C=CCn1c(CSc2nc3ccccc3s2)nnc1SCC(=O)NCc1ccccc1,42.6% (inactive)
13,CCN1CCN(C(=O)CCc2nc3ccccc3n2-c2ccccc2)CC1,64% (inactive)
14,Cc1nc2cc(C(=O)N3c4ccccc4CC3C)ccc2s1 (centres undefined),45.4% (inactive)
15,COc1ccc(-c2cc(C(=O)NCCCN3CCOCC3)c3cc(C(C)C)ccc3n2)cc1,29.7% (inactive)
16,CC(=O)c1cccc(OCC(=O)c2cc(C)n(-c3cc(C)on3)c2C)c1,24% (inactive)
17,N#C/C(=C\c1ccc(O)c(Br)c1)C(=O)NCc1ccccc1,24.4% (inactive)
18,COc1ccccc1NS(=O)(=O)c1ccc(O)c(C(=O)OCC(=O)c2ccc(Cl)cc2Cl)c1,5.73% (inactive)
19,Cc1c(Cl)cccc1NCC(=O)NN=C1CCCC1,48.2% (inactive)
20,Cc1nc(SC2CC(=O)N(c3cc(Cl)cc(Cl)c3)C2=O)nc2c1CCCC2 (centres undefined),18.9% (inactive)
21,COc1ccc(OC)c(Cc2nnc(CCC(=O)N3CCN(C4CCCC4)CC3)o2)c1,50.6% (inactive)
22,CC(C)(C)c1cc(C(=O)N/N=C/c2ccc(F)cc2)n(-c2ccccc2)n1,37.8% (inactive)
23,Cc1ccc(S(=O)(=O)N/N=C/c2cc(Br)ccc2O)cc1,53.1% (inactive)

row,SMILES,inhibition
1,Cc1cc(/C=N/NC(=O)C(=O)NCc2ccccn2)c(C)n1-c1ccccc1,59.3% (inactive)
2,CCOC(=O)c1cc2c(s1)-c1c(C)cccc1OC2,-5.26% (inactive)
3,Cc1ccccc1NC(=S)NNC(=O)c1ccncc1,1.63% (inactive)
4,COc1ccc(C(=O)NC(=S)NNC(=O)c2ccc(C)cc2)cc1,27.9% (inactive)
5,Cc1ccc(C)c(NC(=O)c2cccc(Oc3ccc([N+](=O)[O-])cc3Cl)c2)c1,29.1% (inactive)
6,O=C(Nc1ccc(F)cc1)N1CCN(CCc2ccccc2)CC1,32.2% (inactive)
7,Cc1ccc(C#CC[N+]2(C)CCCCC2)cc1,62.4% (inactive)
8,C#CC[N+]1(CC#Cc2ccc(C)cc2)CCCCC1,63.6% (inactive)
9,Cc1cn([C@H](C(=O)NCCCCCCCCCCC(=O)N2CCN(C(=O)OC(C)(C)C)CC2)[C@@H](C)O)nn1,38% (inactive)
10,CN(/N=C/c1cc(Cl)cc(Cl)c1O)C(=S)NC(C)(C)C,19.2% (inactive)
11,O=C(CNC(=O)c1ccc(Cl)cc1Cl)OCC(=O)c1ccc2c(c1)OCCO2,56.5% (inactive)
12,COc1cc(CCCN2C(=O)C(=O)NC[C@H]2Cc2cccc3ccccc23)cc(OC)c1OC,61.8% (inactive)
13,Cc1ccc(F)cc1NC(=O)c1ccc(NS(=O)(=O)c2ccc(Br)s2)cc1,64.1% (inactive)
14,CC(NC(=O)Cc1ccc(S(=O)(=O)N2CCOCC2)s1)c1ccc(Cl)c(Cl)c1 (centres undefined),36.9% (inactive)
15,CCOC(=O)c1ccc(NC(=O)c2ccc(C)c(S(=O)(=O)N3CCOCC3)c2)cc1,22.8% (inactive)
16,O=S(=O)(Nc1nc2ccccc2s1)c1ccc(Cl)s1,27.1% (inactive)
17,O=C(Nc1ccccc1)c1nnn(Cc2ccccc2)c1NC(=O)C(F)(F)F,45.3% (inactive)
18,Cc1ccc(-c2csc3nc(SCC(=O)Nc4ccc(Cl)c(C(=O)O)c4)[nH]c(=O)c23)cc1,41.6% (inactive)
19,O=C(O)CSc1cc(C(=O)c2ccccc2O)cn2c(=O)c3c(-c4ccccc4)csc3nc12,76.9% (inactive)
20,O=S(=O)(Nc1nc2ccccc2nc1NCC1CCCO1)c1cc(Cl)ccc1Cl (centres undefined),28.4% (inactive)
21,CCCc1cc(NCCN(C)C)n2c(nc3ccccc32)c1C#N,47.7% (inactive)
22,O=C(Nc1sc2c(c1C(=O)O)CCCC2)c1ccc(Cl)cc1,26.7% (inactive)
23,NC(=O)c1c(NC(=O)CN2C(=O)NC(Cc3ccccc3)C2=O)sc2c1CCC2 (centres undefined),51.4% (inactive)
